Measurements published in PubChem BioAssay.
Values without a mark were called inactive. For part of these data: Measured potencies and affinities stand elsewhere. Calls of active or inactive are those of the source. Unless noted, the rule behind the calls is not given here.

How the values were obtained:
[1] = antimalarial activity against Dd2 strain (AID 2302;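 active = growth inhibition above 50% at the single 2 µM test dose, taken to imply half-maximal potency below 2 µM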;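 note: 0% = DMSO untreated growth and 100% = chloroquine plus artemisinin killed control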); details: P. falciparum Dd2 in RBCs, LDH growth readout, 72 h; at 2 µM; stronger effect = higher value
[2] = HepG2 cytotoxicity, primary screen, cytotoxicity control for P. falciparum antimalarial project, cell-based, ATP luminescence (AID 2303;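 active = inhibition above 50%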;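 note: 0% = DMSO wells and 100% = digitonin-killed cells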); details: HepG2 viability, 24-48 h, at 10 µM, stronger effect = higher value
[3] = biological target: L-lactate dehydrogenase (Plasmodium falciparum (isolate CDC / Honduras)) (UniProt Q27743); experiment: PfLDH activity inhibition – cell lysate, 3D7 strain, counter-screen for P. falciparum growth inhibition project (AID 2304);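 note: 0% = vehicle and 100% = reference inhibitor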; details: P. falciparum 3D7 crude extract, LDH APAD/NBT absorbance; at 2 µM; stronger effect = higher value
[4] = inhibition of 3D7 malaria parasite growth – strain 3D7 (AID 2306);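 note: 0% = DMSO wells and 100% = chloroquine plus artemisinin control wells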; details: P. falciparum 3D7 erythrocytic growth, LDH absorbance, 72 h; at 2 µM; stronger effect = higher value
[5] = biological target: Calcium-dependent protein kinase 1 (Plasmodium falciparum (isolate 3D7)) (UniProt P62344); experiment: PfCDPK1 kinase inhibitors, biochemical, TCAMS library (AID 1159585; cut-off not given, nearly all actives have IC50 up to about 0.98 µM;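 note: inhibitors leave more ATP so luminescence rises with inhibition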); details: recombinant PfCDPK1, Kinase-Glo ATP depletion luminescence
[6] = biological target: Plasmodium falciparum protein kinase 6 (PK6, PF3D7_1337100) (UniProt Q8IDW1); experiment: PfPK6 kinase inhibitors, biochemical, TCAMS library (AID 1159586); details: recombinant PfPK6, Kinase-Glo ATP depletion luminescence
[7] = biological target: Protein kinase 7 (PK7), Plasmodium falciparum 3D7 (PF3D7_0213400) (UniProt Q7YTF7); experiment: inhibition of Plasmodium PK7 catalytic activity – biochemical, TCAMS antimalarial set, Kinase-Glo luminescence (AID 1159587); details: recombinant PfPK7, Kinase-Glo ATP depletion luminescence
[8] = biological target: Calcium-dependent protein kinase 4 (Plasmodium falciparum (isolate 3D7)) (UniProt Q8IBS5); experiment: PfCDPK4 kinase inhibitors, biochemical, TCAMS library (AID 1159588; cut-off not given, nearly all actives have IC50 up to about 0.91 µM); details: recombinant PfCDPK4, Kinase-Glo ATP depletion luminescence
Sequence of Calcium-dependent protein kinase 4 (Plasmodium falciparum (isolate 3D7)) (Q8IBS5 whole entry, looked up): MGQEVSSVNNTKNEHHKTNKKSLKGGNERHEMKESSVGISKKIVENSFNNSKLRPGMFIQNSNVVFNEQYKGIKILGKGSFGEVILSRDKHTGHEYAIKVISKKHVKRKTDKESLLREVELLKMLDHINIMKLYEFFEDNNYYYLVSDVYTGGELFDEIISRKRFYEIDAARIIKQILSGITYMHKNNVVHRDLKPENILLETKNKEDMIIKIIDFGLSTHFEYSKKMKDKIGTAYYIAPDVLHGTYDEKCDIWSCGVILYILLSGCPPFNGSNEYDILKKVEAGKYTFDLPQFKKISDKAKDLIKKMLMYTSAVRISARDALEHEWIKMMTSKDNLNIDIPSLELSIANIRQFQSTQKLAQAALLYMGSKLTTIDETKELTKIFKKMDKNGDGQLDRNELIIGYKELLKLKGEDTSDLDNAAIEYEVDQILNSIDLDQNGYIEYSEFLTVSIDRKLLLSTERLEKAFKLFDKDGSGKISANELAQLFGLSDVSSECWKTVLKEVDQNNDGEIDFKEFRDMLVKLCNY

Sequence of Plasmodium falciparum protein kinase 6 (PK6, PF3D7_1337100) (Q8IDW1 1-305): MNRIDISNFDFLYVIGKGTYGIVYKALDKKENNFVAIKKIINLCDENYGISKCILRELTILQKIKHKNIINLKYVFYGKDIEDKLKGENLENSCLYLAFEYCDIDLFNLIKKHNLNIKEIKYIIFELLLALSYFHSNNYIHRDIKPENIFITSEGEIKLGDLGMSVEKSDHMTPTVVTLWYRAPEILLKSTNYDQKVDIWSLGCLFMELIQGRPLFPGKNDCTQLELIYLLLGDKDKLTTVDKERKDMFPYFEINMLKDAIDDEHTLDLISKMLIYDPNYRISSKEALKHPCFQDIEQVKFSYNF
Sequence of L-lactate dehydrogenase (Plasmodium falciparum (isolate CDC / Honduras)) (Q27743 whole entry, looked up): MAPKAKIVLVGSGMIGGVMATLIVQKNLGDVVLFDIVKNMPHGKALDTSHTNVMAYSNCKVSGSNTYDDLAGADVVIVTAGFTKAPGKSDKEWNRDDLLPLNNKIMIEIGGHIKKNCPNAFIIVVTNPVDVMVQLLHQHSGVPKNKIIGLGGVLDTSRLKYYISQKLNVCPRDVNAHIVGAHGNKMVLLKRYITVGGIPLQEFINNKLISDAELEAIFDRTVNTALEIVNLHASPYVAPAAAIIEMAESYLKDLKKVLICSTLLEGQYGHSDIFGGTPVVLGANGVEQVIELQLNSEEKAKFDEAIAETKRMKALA
Sequence of Calcium-dependent protein kinase 1 (Plasmodium falciparum (isolate 3D7)) (P62344 whole entry, looked up): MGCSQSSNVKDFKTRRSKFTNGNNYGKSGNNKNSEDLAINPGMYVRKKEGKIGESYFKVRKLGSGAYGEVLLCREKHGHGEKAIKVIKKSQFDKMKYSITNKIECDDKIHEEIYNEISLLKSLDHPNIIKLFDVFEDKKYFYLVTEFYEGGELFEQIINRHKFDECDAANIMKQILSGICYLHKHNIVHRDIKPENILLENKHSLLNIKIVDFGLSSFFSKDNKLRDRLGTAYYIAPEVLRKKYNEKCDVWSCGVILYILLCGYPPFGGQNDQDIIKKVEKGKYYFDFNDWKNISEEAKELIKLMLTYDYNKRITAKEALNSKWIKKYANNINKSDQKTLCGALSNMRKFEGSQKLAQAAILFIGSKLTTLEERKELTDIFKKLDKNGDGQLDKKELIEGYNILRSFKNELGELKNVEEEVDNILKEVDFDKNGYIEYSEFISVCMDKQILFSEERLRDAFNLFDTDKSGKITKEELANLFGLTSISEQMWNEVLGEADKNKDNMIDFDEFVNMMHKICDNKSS
Sequence of Protein kinase 7 (PK7), Plasmodium falciparum 3D7 (PF3D7_0213400) (Q7YTF7 1-343): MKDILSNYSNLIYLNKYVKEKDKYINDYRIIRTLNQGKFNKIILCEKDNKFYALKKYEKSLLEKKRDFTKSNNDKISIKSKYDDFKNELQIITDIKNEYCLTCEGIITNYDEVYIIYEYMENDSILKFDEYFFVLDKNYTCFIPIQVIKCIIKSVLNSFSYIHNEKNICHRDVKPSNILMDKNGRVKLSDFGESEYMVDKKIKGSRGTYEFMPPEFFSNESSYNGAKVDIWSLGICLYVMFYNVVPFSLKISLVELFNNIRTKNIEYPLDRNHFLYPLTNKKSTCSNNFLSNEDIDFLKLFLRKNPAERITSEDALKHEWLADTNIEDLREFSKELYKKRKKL

Compound	growth inhibition [1]	inhibition [2] [%]	inhibition [3] [%]	growth inhibition [4]	outcome [5]	outcome [6]	outcome [7]	outcome [8]
Cc1cc(NN=Cc2ccc(Cl)cc2)c2cc(F)ccc2n1	98% (active)	6	2	101% (active)	inactive	inactive	inactive	inactive
CCOc1c(Br)cc(Br)cc1CNCCCCNc1nc2ccccc2[nH]1	37%	25	-4	101% (active)	inactive	inactive	inactive	inactive
CC(C)N1CCN(C(CN2CCN(CCCOc3ccc4nonc4c3)CC2)c2ccc(F)cc2)CC1 (centres undefined)	40%	-3	-3	97% (active)	inactive	inactive	inactive	inactive
